Active and inactive are the calls of the source. How the source made its calls: active means hit-call score of the fitted dose curve at least 0.9, where 1 is the maximum; inactive means score below 0.9.
Experiments:
[1] = APR_HepG2_CellCycleArrest_24hr: Apredica 24-hour HepG2 Assay for Cell Cycle Arrest (AID 2282905); settings: imaging, actives raise or lower the signal;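 further: cell cycle arrest scored as ratio of 2N to 4N nuclear DNA content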
Procedure, shortened: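 Cell cycle arrest is scored from nuclear DNA content measured by high-content imaging of Hoechst 33342-stained HepG2 cells following 24-hour treatment at ten concentrations up to 200 uM, with DMSO as baseline.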

[2] = APR_HepG2_NuclearSize_24hr: Apredica 24-hour HepG2 Assay for Nuclear Size (AID 2282907); settings: high-content imaging, actives raise or lower the signal
Procedure, shortened: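 Compounds in DMSO (final 0.5%) were added to human HepG2 hepatoma cells at ten concentrations up to 200 uM for 24 hr. Fixed nuclei were stained with Hoechst 33342, and nuclear diameter was quantified from automated images.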

[3] = APR_HepG2_CellLoss_24hr: Apredica 24-hour HepG2 Assay for Cell Loss (AID 2282908); settings: high-content imaging;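 on AC50: fit in both directions so a hit may be cell loss or gain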
Procedure, shortened: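 Cell number is quantified by fluorescence imaging of Hoechst 33342-stained nuclei following dosing at 0.39–200 uM in 0.5% DMSO. Curves are fitted in both directions from the DMSO baseline.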

[4] = APR_HepG2_MicrotubuleCSK_24hr: Apredica 24-hour HepG2 Assay for Microtubule CSK Stabilty (AID 2282909); settings: HepG2 microtubule cytoskeleton imaging, actives raise or lower the signal
Procedure, shortened: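 Steps: dose HepG2 for 24 h (0.39–200 uM, 0.5% DMSO); fix 30 min in 3.7% formaldehyde at room temperature; permeabilize; stain alpha-tubulin 60 min; image microtubule cytoskeleton at 20x. Signal change fitted in both directions relative to DMSO.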

[5] = APR_HepG2_MitoticArrest_24hr: Apredica 24-hour HepG2 Assay for Mitotic Arrest (AID 2282910); settings: high-content imaging, actives raise or lower the signal
Procedure, shortened: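 Compounds are dosed onto HepG2 cells across ten concentrations up to 200 uM for 24 hr. Cells are then fixed in 3.7% formaldehyde, permeabilised, and labelled for phospho-histone H3 and nuclei; images are scored by cell cycle analysis and fitted bidirectionally relative to DMSO.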

[6] = APR_HepG2_MitoMembPot_24hr: Apredica 24-hour HepG2 Assay for Mitochondrial Membrane Potential (AID 2282911); settings: imaging, actives raise or lower the signal
Procedure, shortened: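 HepG2, 24 hr dosing, 10 concentrations 0.39–200 uM, 0.5% DMSO final. Live-cell MitoTracker Red CMXRos 250 nM 30 min, then 3.7% formaldehyde fix. HCS fluorescence imaging, 20x; bidirectional fit vs DMSO baseline.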

[7] = APR_HepG2_MitoMass_24hr: Apredica 24-hour HepG2 Assay for Mitochondrial Mass (AID 2282912); settings: high-content imaging, actives raise or lower the signal
Procedure, shortened: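 The liver line HepG2 was dosed in duplicate across a 0.39–200 uM series, with final DMSO held at 0.5% v/v, and harvested at 24 hr. High-content imaging measured mitochondrial dye staining.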

[8] = APR_HepG2_p53Act_24hr: Apredica 24-hour HepG2 Assay for p53 Activation (AID 2282913); settings: high-content imaging, actives raise or lower the signal;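 further: p53 protein immunofluorescence averaged per cell in HepG2 with Hoechst nuclei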
Procedure, shortened: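 Read-out: Cy5 immunofluorescence for p53 in fixed, permeabilized HepG2, imaged by HCS with Hoechst-defined nuclei. Dosing was 24 hr at 0.39–200 uM in 0.5% DMSO. Curves were fitted bidirectionally relative to DMSO.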

[9] = APR_HepG2_CellCycleArrest_72hr: Apredica 72-hour HepG2 Assay for Cell Cycle Arrest (AID 2282914); settings: high-content imaging, actives raise or lower the signal
Procedure, shortened: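 HepG2, 72 hr exposure, 10-point 0.39–200 uM, duplicate, 0.5% DMSO final. Fix 3.7% formaldehyde 30 min RT, Triton X-100 0.5%, Hoechst 33342 2 ug/mL. ArrayScan 20x, six fields/well; DNA content per nucleus; bidirectional fit vs DMSO.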

[10] = APR_HepG2_CellLoss_72hr: Apredica 72-hour HepG2 Assay for Cell Loss (AID 2282915); settings: high-content imaging
Procedure, shortened: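 Cell number comes from Hoechst 33342-labelled nuclei, imaged at 20x after 3.7% formaldehyde fixation. Dosing was 0.39–200 uM, ten concentrations in duplicate, 0.5% DMSO final, for 72 h. Bidirectional fit relative to DMSO baseline.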

Measured: AC50

COC(=O)[C@H]1[C@H]2C[C@@H]3c4[nH]c5cc(OC)ccc5c4CCN3C[C@H]2C[C@@H](OC(=O)c2cc(OC)c(OC)c(OC)c2)[C@@H]1OC
inactive: [2] | [9]
active: [1] 79 µM | [3] 37.6 µM | [4] 44.3 µM | [5] 31.1 µM | [6] 90.2 µM | [7] 41.2 µM | [8] 40.3 µM | [10] 19.5 µM

CC(=O)O
active: [1] 97 µM | [3] 112 µM | [5] 126 µM | [9] 0.16 µM | [10] 49.4 µM
inactive: [2] | [4] | [6] | [7]

C=CCc1ccc(OC)c(OC)c1
inactive: all assays above

Cc1c(C)c2c(c(C)c1O)CCC(C)(COc1ccc(CC3SC(=O)NC3=O)cc1)O2 (stereo not given)
active: [1] 75.7 µM | [3] 88.2 µM | [4] 122 µM | [6] 96.5 µM | [10] 83.8 µM
inactive: all other assays above

CC(C)COC(=O)CCCCC(=O)OCC(C)C
not listed: [8]
inactive: all other assays above

c1ccc2occc2c1
inactive: all assays above

Cn1cnc2c1c(=O)[nH]c(=O)n2C
not listed: [8]
inactive: all other assays above

CS(=O)(=O)c1ccc([C@@H](C[C@H]2CCC(=O)C2)C(=O)Nc2cnccn2)cc1Cl
inactive: all assays above

COc1ccc(OC(F)(F)F)cc1CN[C@H]1CCCN[C@H]1c1ccccc1
active: [1] 29.2 µM | [2] 33.4 µM | [5] 39.5 µM | [7] 66.7 µM | [8] 24.9 µM | [10] 27.5 µM
inactive: [4] | [6] | [9]

NCCOCCOCCN
active: [1] 0.998 µM | [3] 92.3 µM | [4] 170 µM | [5] 14.3 µM | [6] 107 µM | [7] 45.3 µM | [8] 83.7 µM | [9] 18.6 µM | [10] 16.6 µM
inactive: [2]

CN(C)CCCN1c2ccccc2Sc2ccc(Cl)cc21
active: [2] 129 µM | [3] 35 µM | [5] 19.7 µM | [7] 31 µM | [8] 28.5 µM | [9] 102 µM | [10] 33.9 µM
inactive: [1] | [4] | [6]

O=[Si]=O
active: [10] 61.4 µM
inactive: all other assays above

CCOCCOCCO
inactive: all assays above

CC(=O)[C@@]1(O)CC[C@H]2[C@@H]3CCC4=CC(=O)CC[C@]4(C)[C@H]3CC[C@@]21C
not listed: [8]
inactive: all other assays above

O=Cc1ccccc1C=O
not listed: [8]
inactive: all other assays above

CC1=C(C)S(=O)(=O)CCS1(=O)=O
active: [9] 42.8 µM | [10] 37.4 µM
inactive: all other assays above

O=C1NC(=O)C(c2ccccc2)(c2ccccc2)N1
not listed: [8]
inactive: all other assays above

CO[C@@H]1COCC[C@@H]1N[C@@H]1CC[C@@](C(=O)N2CCc3ncc(C(F)(F)F)cc3C2)(C(C)C)C1
inactive: all assays above

O=C1CCCCC1
not listed: [8]
inactive: all other assays above

OCC(CO)n1cnc(-c2ccc(F)cc2)c1-c1ccnc(Oc2ccccc2)n1
not listed: [3]
inactive: all other assays above

Nc1nc(Cl)nc2c1ncn2[C@H]1C[C@H](O)[C@@H](CO)O1
active: [2] 0.0451 µM | [3] 0.0403 µM | [7] 0.243 µM | [8] 0.208 µM | [9] 0.0388 µM | [10] 0.162 µM
inactive: [1] | [4] | [5] | [6]

O=C(O)CN(CC(=O)O)CC(=O)O
not listed: [3]
inactive: all other assays above

O=C(O)c1[nH]n(-c2ccc(S(=O)(=O)O)cc2)c(=O)c1N=Nc1ccc(S(=O)(=O)O)cc1
inactive: all assays above

Oc1ccc(O)cc1
active: [7] 51.4 µM | [8] 19 µM | [9] 100 µM | [10] 71.7 µM
inactive: all other assays above

CC(=O)CC(c1ccccc1)c1c(O)c2ccccc2oc1=O (stereo not given)
not listed: [8]
inactive: all other assays above

CCCC(=O)O
not listed: [8]
inactive: all other assays above

NC=O
not listed: [8]
inactive: all other assays above

CCc1nc(N)nc(N)c1-c1ccc(Cl)cc1
active: [9] 100 µM | [10] 80.2 µM
inactive: all other assays above

NC(=Nc1ccccc1)Nc1ccccc1
active: [1] 8.86 µM | [5] 21.7 µM | [10] 18.1 µM
inactive: all other assays above

OCC(O)CO
active: [8] 0.0391 µM
not listed: [3]
inactive: all other assays above

CN(C)C(=O)NC1(c2ccccc2)CCN(CC[C@@]2(c3ccc(F)c(F)c3)CN(C(=O)c3ccccc3)CCO2)CC1
active: [5] 101 µM | [7] 97.8 µM | [10] 111 µM
not listed: [2]
inactive: all other assays above

CCCC[C@H]1CN(CC2CCOCC2)C(=O)OC12CCN(C1(C)CCN(C(=O)c3c(C)ncnc3C)CC1)CC2
not listed: [3]
inactive: all other assays above

N[C@@H](Cc1c[nH]c2ccccc12)C(=O)O
not listed: [3] | [8]
inactive: all other assays above

CCCCC(CC)COC(=O)CCCCCCCC(=O)OCC(CC)CCCC (stereo not given)
not listed: [3]
inactive: all other assays above

CCCCCCC(CCCCCCCCCCC(=O)OCC(COC(C)=O)OC(C)=O)OC(C)=O (stereo not given)
not listed: [3]
inactive: all other assays above

C#CC(O)C(CC)CCCC (stereo not given)
not listed: [3] | [8]
inactive: all other assays above

CC(N)=O
active: [10] 115 µM
not listed: [3] | [8]
inactive: all other assays above

Cc1cc(Cc2ccc(N)c(C)c2)ccc1N
active: [1] 35.1 µM | [9] 103 µM | [10] 77.8 µM
not listed: [3]
inactive: all other assays above

C/C=C/c1ccc(OC)cc1
not listed: [3] | [8]
inactive: all other assays above

COc1ccc(C(=O)Nc2nc3ccccc3c(NCc3ccccc3)c2C#N)cc1
active: [6] 43.4 µM | [7] 159 µM | [8] 160 µM | [10] 45.3 µM
not listed: [3]
inactive: all other assays above

CCCCCCCC(=O)OC
not listed: [3]
inactive: all other assays above

Cc1cc(SC2=C(O)C[C@@](CCc3ccc(N)cc3)(C(C)C)OC2=O)c(C(C)(C)C)cc1CO
active: [6] 0.0797 µM
not listed: [3]
inactive: all other assays above

Reference: PubChem BioAssay (EPA / NIEHS)
